# Source: PubChem BioAssay (NCI)
# Compounds without any hit were thinned out: in the full panel of roughly 79,000, 15% have a hit. Calls of active or inactive are those of the source. Cut-off read from the data, not from the text of the source: active = growth inhibition above about 70%; inactive = the rest.
# Assay: NCI Yeast Anticancer Drug Screen. Data for the rad50 strain (AID 155);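 note: 0% = growth of vehicle-only cultures of the same strain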
# Details: S. cerevisiae rad50 strain growth inhibition; at 50.0 µM (retest, dose inferred, filed as 5.0); stronger effect = higher value
# Outline: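 DNA repair mutant yeast, compound exposure, growth read-out; inhibition is taken relative to vehicle.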
row,SMILES,growth inhibition
1,COc1ccc2nc3cccc([N+](=O)[O-])c3c(NCCNCCN(C)C)c2c1,97% (active)
2,Cc1cccc(/C=N/NC(=S)NC2CCCCC2)n1,77% (active)
3,COC(=O)C(=O)c1c(-c2ccc(Cl)c(Cl)c2)[nH]c2[nH]n(-c3ccccc3)c(=O)c2c1=O,85% (active)
4,c1ccc([P+](CCN2Cc3ccccc3C2)(c2ccccc2)c2ccccc2)cc1,69% (inactive)
5,Cc1cc(C)c2[s+]snc2c1,23% (inactive)
6,CC(C)(Br)C(=O)/C=C/c1ccccc1,93% (active)
7,Cc1ccc(S(=O)(=O)NC(=O)C2C(=O)CC3(CCCCC3)CC2=O)cc1,25% (inactive)
8,NC(=S)N1N=C2c3ccccc3CC[C@H]2[C@@H]1c1ccc(Cl)cc1,78% (active)
9,O=[N+]([O-])/C=C/c1cc2ccc3ccccc3c2[nH]1,96% (active)
10,O=C1C(=C2CCCC2)CCC1CN1CCCCC1 (configuration not stated),57% (inactive)
11,OC(CC(O)(C(F)(F)F)C(F)(F)F)c1ccc(C(O)CC(O)(C(F)(F)F)C(F)(F)F)cc1 (configuration not stated),100% (active)
12,COc1cc2c(cc1OC)[C@@H](Nc1ccc(C#N)cc1)C1COC(=O)[C@@H]1C2c1cc(OC)c(O)c(OC)c1 (some centres not stated),97% (active)
13,O=c1cccccc1[O-].O=c1cccccc1[O-].O=c1cccccc1[O-].[Eu+3],38% (inactive)
14,O=C1c2ccccc2C(=O)c2sc(Nc3ccccc3Cl)nc21,99% (active)
15,NC(CCCCCCCCCCCCC(N)C(=O)c1ccccc1)C(=O)c1ccccc1 (configuration not stated),88% (active)
16,CC1=C(C)C(=O)C2=C(OCCO2)C1=O,87% (active)
17,c1ccc(-c2cc(C3CO3)c3ccccc3n2)cc1 (configuration not stated),15% (inactive)
18,S=C1C(=Nc2ccccc2)N(c2ccccc2)/C(=N\c2ccccn2)N1c1ccccc1,97% (active)

row,SMILES,growth inhibition
1,CCC(OC(C)=O)C1CC(C(C)C)CCC1C (configuration not stated),9% (inactive)
2,CC(C)=CCc1c2c(c(O)c3c(=O)c(-c4ccc(O)c(O)c4)coc13)C=CC(C)(C)O2,91% (active)
3,O=C(NC(N1CCN(c2cc3c(cc2F)c(=O)c(C(=O)O)cn3C2CC2)CC1)(C(F)(F)F)C(F)(F)F)c1ccccc1,96% (active)
4,Fc1cc(F)c(F)c(S)c1F,91% (active)
5,COc1ccc2cc3c4cc5c(cc4cc[n+]3cc2c1OC)OCO5,96% (active)
6,CCCCCCCCNCCCCCCCC,99% (active)
7,Nc1cc(Cl)ccc1Nc1ccccc1,99% (active)
8,O=C(/C(=C/c1ccc(O)cc1)c1ccccc1)c1ccccc1,98% (active)
9,O=Cc1ccccc1C=O,16% (inactive)
10,C1=CCN([B-](c2ccccc2)[C+]2CCCCC2)C=C1,86% (active)
11,CC/C(=C(\c1ccccc1)c1ccc(OCC[N+](C)(C)C)cc1)c1ccccc1,70% (active)
12,O=S(=O)(c1cccc(C(F)(F)F)c1)N1c2ccccc2-n2cccc2C1c1cccnc1 (configuration not stated),96% (active)
13,Nc1ccc2c(c1)C(=O)c1c(F)cccc1-2,78% (active)
14,CN(C)/C(=N/C(=S)Nc1ccccc1)SCc1ccccc1,70% (active)
15,CCN(CC)C(=S)N/N=C(\C)c1ccccc1O,96% (active)
16,CC(C)OC(=O)NNc1cc(Cl)ccc1Cl,44% (inactive)
17,CC(C)CCC[C@@H](C)[C@H]1CC[C@H]2[C@@H]3CC[C@H]4C[C@H](N)CC[C@]4(C)[C@H]3CC[C@]12C,49% (inactive)
18,O=C1c2ccccc2-c2ccc(N=Cc3ccccc3)cc21,51% (inactive)

# Same assay, conditions: S. cerevisiae rad50 strain growth inhibition; at 50.0 µM; stronger effect = higher value
row,SMILES,growth inhibition
1,COc1ccc2nc3cccc([N+](=O)[O-])c3c(NCCNCCN(C)C)c2c1,74.7% (active)
2,Cc1cccc(/C=N/NC(=S)NC2CCCCC2)n1,39.5% (inactive)
3,COC(=O)C(=O)c1c(-c2ccc(Cl)c(Cl)c2)[nH]c2[nH]n(-c3ccccc3)c(=O)c2c1=O,93.1% (active)
4,c1ccc([P+](CCN2Cc3ccccc3C2)(c2ccccc2)c2ccccc2)cc1,72.1% (active)
5,Cc1cc(C)c2[s+]snc2c1,50.5% (inactive)
6,CC(C)(Br)C(=O)/C=C/c1ccccc1,88.3% (active)
7,Cc1ccc(S(=O)(=O)NC(=O)C2C(=O)CC3(CCCCC3)CC2=O)cc1,-9.4% (inactive)
8,NC(=S)N1N=C2c3ccccc3CC[C@H]2[C@@H]1c1ccc(Cl)cc1,83% (active)
9,O=[N+]([O-])/C=C/c1cc2ccc3ccccc3c2[nH]1,95.8% (active)
10,O=C1C(=C2CCCC2)CCC1CN1CCCCC1 (configuration not stated),76.3% (active)
11,OC(CC(O)(C(F)(F)F)C(F)(F)F)c1ccc(C(O)CC(O)(C(F)(F)F)C(F)(F)F)cc1 (configuration not stated),99% (active)
12,COc1cc2c(cc1OC)[C@@H](Nc1ccc(C#N)cc1)C1COC(=O)[C@@H]1C2c1cc(OC)c(O)c(OC)c1 (some centres not stated),88% (active)
13,O=c1cccccc1[O-].O=c1cccccc1[O-].O=c1cccccc1[O-].[Eu+3],92.5% (active)
14,O=C1c2ccccc2C(=O)c2sc(Nc3ccccc3Cl)nc21,89.6% (active)
15,NC(CCCCCCCCCCCCC(N)C(=O)c1ccccc1)C(=O)c1ccccc1 (configuration not stated),-5.55% (inactive)
16,CC1=C(C)C(=O)C2=C(OCCO2)C1=O,1% (inactive)
17,c1ccc(-c2cc(C3CO3)c3ccccc3n2)cc1 (configuration not stated),90.7% (active)
18,S=C1C(=Nc2ccccc2)N(c2ccccc2)/C(=N\c2ccccn2)N1c1ccccc1,98.1% (active)

row,SMILES,growth inhibition
1,CCC(OC(C)=O)C1CC(C(C)C)CCC1C (configuration not stated),-15.1% (inactive)
2,CC(C)=CCc1c2c(c(O)c3c(=O)c(-c4ccc(O)c(O)c4)coc13)C=CC(C)(C)O2,84.8% (active)
3,O=C(NC(N1CCN(c2cc3c(cc2F)c(=O)c(C(=O)O)cn3C2CC2)CC1)(C(F)(F)F)C(F)(F)F)c1ccccc1,46.8% (inactive)
4,Fc1cc(F)c(F)c(S)c1F,87.9% (active)
5,COc1ccc2cc3c4cc5c(cc4cc[n+]3cc2c1OC)OCO5,97.1% (active)
6,CCCCCCCCNCCCCCCCC,99.5% (active)
7,Nc1cc(Cl)ccc1Nc1ccccc1,79.2% (active)
8,O=C(/C(=C/c1ccc(O)cc1)c1ccccc1)c1ccccc1,87.5% (active)
9,O=Cc1ccccc1C=O,44.6% (inactive)
10,C1=CCN([B-](c2ccccc2)[C+]2CCCCC2)C=C1,98.9% (active)
11,CC/C(=C(\c1ccccc1)c1ccc(OCC[N+](C)(C)C)cc1)c1ccccc1,90% (active)
12,O=S(=O)(c1cccc(C(F)(F)F)c1)N1c2ccccc2-n2cccc2C1c1cccnc1 (configuration not stated),90.5% (active)
13,Nc1ccc2c(c1)C(=O)c1c(F)cccc1-2,90.5% (active)
14,CN(C)/C(=N/C(=S)Nc1ccccc1)SCc1ccccc1,99.2% (active)
15,CCN(CC)C(=S)N/N=C(\C)c1ccccc1O,93.3% (active)
16,CC(C)OC(=O)NNc1cc(Cl)ccc1Cl,38% (inactive)
17,CC(C)CCC[C@@H](C)[C@H]1CC[C@H]2[C@@H]3CC[C@H]4C[C@H](N)CC[C@]4(C)[C@H]3CC[C@]12C,27.1% (inactive)
18,O=C1c2ccccc2-c2ccc(N=Cc3ccccc3)cc21,82.5% (active)
